Measured values taken from PubChem BioAssay (EPA / NIEHS).
Inconclusive results are not listed. Calls of active or inactive are those of the source. Rule for the calls: active = hit-call score of the fitted dose curve at least 0.9, where 1 is the maximum; inconclusive = response in the unintended direction; inactive = score below 0.9.

Experiment: Tanguay_ZF_120hpf_EYE_legacy: (Legacy) Oregon State University Tanguay Lab 120 Hour Post-fertilization zebrafish Assay for Eye Malformation (AID 2283636);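 note: binary presence or absence of eye malformation scored by brightfield in 120 hpf larvae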
Procedure, shortened: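 Dechorionated wild-type Tropical 5D zebrafish embryos were exposed statically from 6 hpf, one per well, to 120 hpf at 28C in sealed, foil-covered plates with 0.64% DMSO. Eye malformation was scored present/absent by brightfield microscopy against DMSO controls.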

| SMILES | outcome |
| --- | --- |
| CCCCCOC(=O)COc1cc(N2C(=O)C3=C(CCCC3)C2=O)c(F)cc1Cl | inactive |
| CCSC(=O)N(CC(C)C)CC(C)C | inactive |
| CCC(C)OC(=O)N1CCCCC1CCO (configuration not stated) | inactive |
| CCCCCCC(C)OC(=O)COc1nc(F)c(Cl)c(N)c1Cl (configuration not stated) | inactive |
| O=C(O)C1(C(=O)Nc2ccc(Cl)cc2Cl)CC1 | inactive |
| CCCCOC(=O)C(C)Oc1ccc(Oc2ccc(C(F)(F)F)cn2)cc1 (configuration not stated) | inactive |
| CCOC(=O)C(C)Oc1ccc(Oc2cnc3cc(Cl)ccc3n2)cc1 (configuration not stated) | inactive |
| CCCOC(=O)NCCCN(C)C | inactive |
| CC(C)(C)[C@@H](O)[C@@H](Cc1ccc(Cl)cc1)n1cncn1 | inactive |
| COc1c(Cl)ccc(Cl)c1C(=O)O | inactive |
| C=CCOC(Cn1ccnc1)c1ccc(Cl)cc1Cl (configuration not stated) | inactive |
| CCCCOCCOCCOCc1cc2c(cc1CCC)OCO2 | inactive |
| S=C([S-])NCCNC(=S)[S-].[Mn+2] | inactive |
| CCCOC(=O)c1ccc(C(=O)OCCC)nc1 | inactive |
| CCOC(=O)COc1cc(-n2ncc(C(F)(F)F)c(C)c2=O)c(F)cc1Cl | inactive |
| CCOC(=O)NCCOc1ccc(Oc2ccccc2)cc1 | inactive |
| CCCCOC(=O)[C@@H](C)Oc1ccc(Oc2ccc(C(F)(F)F)cn2)cc1 | inactive |
| Cc1nn(C)c(Oc2ccccc2)c1C=NOCc1ccc(C(=O)OC(C)(C)C)cc1 | inactive |
| OB(O)O | inactive |
| CCOC(=O)C(C)Oc1ccc(Oc2nc3ccc(Cl)cc3o2)cc1 (configuration not stated) | inactive |
| COC(=O)CSc1cc(N=c2sc(=O)n3n2CCCC3)c(F)cc1Cl | inactive |
| CCNc1nc(N)nc(Cl)n1 | inactive |
